# Out of some 3,700 compounds screened, fewer than 10 were called active. No rule for the calls is given here. These entries were drawn from the full list.
# Experiment: NMR binding screen, influenza A RNA promoter, Kd (AID 1637)
# Details: NMR binding to influenza A RNA promoter
row,SMILES,Kd
1,CC(=O)c1cccc(N=C2NC(=O)CS2)c1,> 4 mM (inactive)
2,CS(=O)(=O)N1CCN(C(=O)Cc2cccs2)CC1,> 4 mM (inactive)
3,Nc1cc(=O)[nH]c(=O)n1Cc1ccco1,> 4 mM (inactive)
4,CN(C)c1nc(N2CCOCC2)c2cnn(C)c2n1,> 4 mM (inactive)
5,CSc1ccc(C(=S)N2CCN(C)CC2)cc1,> 4 mM (inactive)
6,Cc1occc1C(=O)NCc1ccccn1,> 4 mM (inactive)
7,Cc1cccc(N2C(=O)CC(=O)NC2=O)c1,> 4 mM (inactive)
8,CCc1noc(C)c1C(=O)N1CCCC1,> 4 mM (inactive)
9,CS/C(N)=C\C(C)=O,> 4 mM (inactive)
10,O=C1NC(=S)S/C1=C/c1ccncc1,> 4 mM (inactive)
11,COc1cc(OC)c2c(=O)c(OC)c(-c3ccc(OC)c(OC)c3)oc2c1,> 4 mM (inactive)
12,Cc1cc(OC(=O)c2ccco2)c([N+](=O)[O-])c(=O)[nH]1,> 4 mM (inactive)
13,O=C(NCc1cccs1)c1ccc2c(c1)OCCO2,> 4 mM (inactive)
14,Cc1cc(=O)n2ncn(Cc3ccccc3)c2n1,> 4 mM (inactive)
15,O=C(NCc1ccc2c(c1)OCO2)c1cccs1,> 4 mM (inactive)
16,O=C1C2CC=CCC2C(=O)N1c1ccccc1O (stereo not given),> 4 mM (inactive)
17,CNC(=O)c1cc(C)c(-c2ccccc2)s1,> 4 mM (inactive)
18,O=c1[nH]cc(NCc2ccco2)c(=O)[nH]1,> 4 mM (inactive)
19,COc1ccc(-c2coc3c(OC)c(OC)cc(OC)c3c2=O)cc1,> 4 mM (inactive)
20,CC1(C)CC2(C)N(N)C(=O)CN2C(=S)N1 (stereo not given),> 4 mM (inactive)
21,CN(c1ccccc1C(=O)N1CCCC1)S(C)(=O)=O,> 4 mM (inactive)
22,O=C(c1ccccc1)c1ccc(N2CCNCC2)cc1,> 4 mM (inactive)

row,SMILES,Kd
1,CC(=O)Nc1ccc(S(=O)(=O)N(C)C)cc1,> 4 mM (inactive)
2,CCN1CCC(NC2CCC(O)CC2)CC1 (stereo not given),> 4 mM (inactive)
3,COc1ccc(S(=O)(=O)N2CCOCC2)cc1C(C)C,> 4 mM (inactive)
4,CN1C(=O)C2CC=C(Cl)CC2C1=O (stereo not given),> 4 mM (inactive)
5,O=C(Nc1nccs1)c1ccc(=O)[nH]n1,> 4 mM (inactive)
6,CCCC(=O)N1CCSCC1,> 4 mM (inactive)
7,O=C1CNc2cc(C(=O)O)ccc2N1,> 4 mM (inactive)
8,Cc1cc(C(=O)NCc2cccnc2)no1,> 4 mM (inactive)
9,Cc1c(N=Cc2ccco2)c(=O)n(-c2ccccc2)n1C,> 4 mM (inactive)
10,Nc1nc(-c2ccc(O)cc2)cs1,> 4 mM (inactive)
11,NC(=O)Cn1nnc(-c2ccc(C(F)(F)F)cc2)n1,> 4 mM (inactive)
12,Cc1ccccc1C(=O)Nn1cnnc1,> 4 mM (inactive)
13,O=S(=O)(O)c1cc[n+]([O-])cc1,> 4 mM (inactive)
14,CC(=O)Nc1cccc(NC(=O)c2cccnc2)c1,> 4 mM (inactive)
15,Cc1nc2ccccc2c(=O)[nH]1,> 4 mM (inactive)
16,Cc1oc(-c2ccccc2)cc1C(=O)O,> 4 mM (inactive)
17,CN1C(=O)/C(=C/c2ccc(O)cc2O)SC1=S,> 4 mM (inactive)
18,CC(C)C(C)/C=C/C(C)[C@H]1CCC2C3=CCC4CC(=O)CC[C@]4(C)C3CC[C@@]21C (stereo not given in full),> 4 mM (inactive)
19,NC(=O)CSc1ccc(Br)cc1,> 4 mM (inactive)
20,COc1ccc2c(c1)c1n[nH]c(=S)nc1n2C,> 4 mM (inactive)
21,Cn1c(=O)n(C)c2cc(C(N)=O)ccc21,> 4 mM (inactive)
22,Nc1cc(=O)[nH]c(SCC(=O)Nc2nccs2)n1,> 4 mM (inactive)

row,SMILES,Kd
1,CCOC(=O)C1CCNCC1,> 4 mM (inactive)
2,Cc1cc(C)n(CCCC(=O)O)n1,> 4 mM (inactive)
3,COCCn1c(C)cc(O)cc1=O,> 4 mM (inactive)
4,CC(=O)c1c(O)c(C)c(O)c2c1OC1=CC(=O)C(C(C)=O)C(=O)C12C (stereo not given),> 4 mM (inactive)
5,CC(=O)N1CCN(S(=O)(=O)c2ccccc2)CC1,> 4 mM (inactive)
6,Cc1ccc(S(=O)(=O)CC(=O)N(C)C)cc1,> 4 mM (inactive)
7,CSc1ncc(C(=O)O)n1Cc1ccccc1,> 4 mM (inactive)
8,Fc1ccc(-c2n[nH]c(=S)n2CC2CCCO2)cc1 (stereo not given),> 4 mM (inactive)
9,Cc1nc(NC2=NCCC(=O)N2)nc2ccccc12,> 4 mM (inactive)
10,CCc1ccccc1NC(=O)c1cnccn1,> 4 mM (inactive)
11,COc1c(O)cc2c(c1O)[C@H]1O[C@H](CO)[C@@H](O)[C@H](O)[C@@H]1OC2=O,> 4 mM (inactive)
12,Cc1c(/C=N\n2cnnc2)c2ccccc2n1C,> 4 mM (inactive)
13,NC(=O)C1CCN(S(=O)(=O)c2ccccc2)CC1,> 4 mM (inactive)
14,O=C(NCc1ccccc1Br)c1ccco1,> 4 mM (inactive)
15,O=C(O)c1coc2c1C(=O)CCC2,> 4 mM (inactive)
16,COc1ccc(-c2c(O)c3c(OC)c4c(cc3oc2=O)OC(C)(C)CC4)cc1,> 4 mM (inactive)
17,CC1(c2ccncc2)NC(=O)NC1=O (stereo not given),> 4 mM (inactive)
18,CC(C)=NNC(=O)C(=O)NC(C)(C)C,> 4 mM (inactive)
19,Nc1ccc(-n2cccn2)cc1,> 4 mM (inactive)
20,Cn1nnc2cc(C(=O)Nc3cccnc3)ccc21,> 4 mM (inactive)
21,COc1ccc(-c2c(OC)c3c(OC)c4c(cc3oc2=O)OC(C)(C)C=C4)cc1,> 4 mM (inactive)
22,Cc1c(O)c(O)cc2c1CC=C1[C@@]2(C)CC[C@@]2(C)C3C[C@](C)(C(=O)O)CC[C@]3(C)CC[C@]12C (stereo not given in full),> 4 mM (inactive)

row,SMILES,Kd
1,Cc1nc2[nH]onc2c2nccc(=O)c12,> 4 mM (inactive)
2,S=C(c1ccc(N2CCOCC2)cc1)N1CCOCC1,> 4 mM (inactive)
3,COC(=O)c1ccc2nc[nH]c2c1,> 4 mM (inactive)
4,COC[C@]12CN(C=O)C3[C@@H]4[C@H](OC)C1[C@]3(C1CC3(O)C(OC)C(O)C4(OC(C)=O)C1C3OC(=O)c1ccccc1)[C@@H](OC)C[C@H]2O (stereo not given in full),> 4 mM (inactive)
5,CCN1CC2(C)CC[C@H](OC)[C@]34C2[C@H](O)C2(OCO[C@@]25C[C@H](OC)[C@H]2C[C@]3(O)C5[C@H]2O)C14,> 4 mM (inactive)
6,O=C(CC1SC(=O)NC1=O)Nc1nccs1 (stereo not given),> 4 mM (inactive)
7,Cn1cnc2cc(NC(=O)c3ccco3)ccc21,> 4 mM (inactive)
8,NS(=O)(=O)c1ccc(NC(=O)C(F)(F)F)cc1,> 4 mM (inactive)
9,Nc1cc(=O)[nH]c(=S)n1-c1ccc(F)cc1,> 4 mM (inactive)
10,CCn1nnc(NC(=O)c2ccccc2Br)n1,> 4 mM (inactive)
11,Cc1cc(N2C(=O)CCC2=O)n(-c2ccccc2)n1,> 4 mM (inactive)
12,O=S1(=O)NC(=NCc2ccco2)c2ccccc21,> 4 mM (inactive)
13,O=C(O)c1ccc2snnc2c1,> 4 mM (inactive)
14,c1cnc(N2CCNCC2)nc1,> 4 mM (inactive)
15,Cc1ccc(/C=C2/C(=O)N=C(N)N2C)s1,> 4 mM (inactive)
16,O=C1CSC(=Nc2ccccc2[N+](=O)[O-])N1,> 4 mM (inactive)
17,O=C(NCc1cccc(Cl)c1)c1cnccn1,> 4 mM (inactive)
18,COc1cc2nc(N3CCNCC3)nc(N)c2cc1OC,0.078 mM (active)
19,Cn1c(O)c(/C=C2\C=CC=N2)c(=O)[nH]c1=O,> 4 mM (inactive)

# Reference: PubChem BioAssay AID1637 (Sanford-Burnham Center for Chemical Genomics, 2009)
